Inconclusive results are not listed. Active and inactive are the calls of the source. Unless noted, the call rests on the fitted dose curve; in most records, active means well fitted curve in the direction sought with a large enough effect in the repeat runs; inconclusive means weak or mixed curves; inactive means no such curve, though single readings can be large; an effect the other way counts as inactive or inconclusive.
Assays:
[1] = qHTS assay for small molecule agonists of the p53 signaling pathway - cell viability (AID 651633; calls by dose curve;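 further: p53RE-bla HCT reporter cells with a stable beta-lactamase p53 reporter; series mostly up to about 83 µM; nearly all actives have a fitted effect of over 30% in size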)
Procedure, shortened: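 Viability counter-read: CellTiter-Glo luminescence (30 min, room temperature) in the same p53RE-bla plates. These plates had been exposed to compounds for 16 h at 37 C.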

[2] = qHTS assay for small molecules that induce genotoxicity in human embryonic kidney cells expressing luciferase-tagged ATAD5 - cell viability (AID 651634; calls by dose curve; further: nearly all actives have a fitted effect of over 25% in size)
Procedure, shortened: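 15.5 hr compound or vehicle exposure of HEK293T cells expressing luciferase-tagged ATAD5 at 37C; live-cell protease activity is read by fluorescence after 30 min of CellTiter-Fluor.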

[3] = qHTS assay for small molecule disruptors of the mitochondrial membrane potential - cell viability (AID 720634; calls by dose curve;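 further: human HepG2 liver cancer cells; series mostly up to about 83 µM; nearly all actives have a fitted effect of over 20% in size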)
Procedure, shortened: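 In this qHTS format, HepG2 cells plated overnight were pinned with compound, incubated 1 hr, and assayed for ATP luminescence with CellTiter-Glo after m-MPI dye addition.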

[4] = qHTS assay for small molecule disruptors of the mitochondrial membrane potential (AID 720635)
Procedure, shortened: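 Mitochondrial membrane potential tracked with Mito-MPS dye, red aggregates (ex 540/em 590 nm) against green monomers (ex 490/em 535 nm). Compound treatment 1 hr at 37C, dye 30 min in HepG2.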

[5] = qHTS assay to test for compound auto fluorescence at 590 nm (red) in HepG2 cells (AID 720674)
Procedure, shortened: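 1 hr compound incubation on HepG2 cells, 37 C, 5% CO2; plate read ex 540 nm / em 590 nm; intensities reported as Rose Bengal sodium equivalents.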

[6] = qHTS assay to test for compound auto fluorescence at 535 nm (green) in HepG2 cells (AID 720675)
[7] = qHTS assay to test for compound auto fluorescence at 590 nm (red) in HEK293 cells (AID 720679)
Procedure, shortened: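 Intensity at 540nm excitation and 590nm emission is reported as Rose Bengal sodium-equivalent autofluorescence. Measurements followed overnight exposure (37C, 5% CO2) of HEK293 cells, 2,000 per well, to 23 nL compound.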

[8] = qHTS assay to test for compound auto fluorescence at 535 nm (green) in HEK293 cells (AID 720680)
[9] = qHTS assay to test for compound auto fluorescence at 460 nm (blue) in HEK293 cell free culture (AID 720681)
Procedure, shortened: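 Blue fluorescence (Ex 405/Em 460 nm, triamterene-equivalent) was read immediately after pin transfer of compound or DMSO into medium (DMEM, 10% FBS) without cells.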

[10] = qHTS assay to test for compound auto fluorescence at 535 nm (green) in HEK293 cell free culture (AID 720682)
Procedure, shortened: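 Compounds were pin-transferred into cell-free DMEM with 10% FBS, and green fluorescence was read at excitation 485 nm and emission 535 nm. Intensities were expressed as fluorescein-equivalent values.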

[11] = qHTS assay to test for compound auto fluorescence at 590 nm (red) in HEK293 cell free culture (AID 720683)
Procedure, shortened: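 Red-channel autofluorescence of compounds in culture medium (DMEM, 10% FBS), no cells, measured at 540/590 nm. Rose Bengal sodium is the reference fluorophore for equivalence.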

[12] = qHTS assay to test for compound auto fluorescence at 590 nm (red) in HepG2 cell free culture (AID 720684)
Procedure, shortened: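 No cells present: MEM + 10% FBS only. Compound pinned in, red label read (540/590 nm). Activity = fluorescence equivalent to Rose Bengal sodium.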

[13] = qHTS assay to test for compound auto fluorescence at 460 nm (blue) in HepG2 cell free culture (AID 720685)
Procedure, shortened: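 Cell-free plates of MEM plus 10% FBS received 23 nL compound or DMSO vehicle; blue-channel (405/460 nm) intensity scored against triamterene as reference fluorophore.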

[14] = qHTS assay to test for compound auto fluorescence at 535 nm (green) in HepG2 cell free culture (AID 720686)
[15] = qHTS assay to test for compound auto fluorescence at 460 nm (blue) in HepG2 cells (AID 720687)
Procedure, shortened: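 Blue-channel autofluorescence (Ex/Em 405/460 nm, triamterene-equivalent) was measured after 1 hr compound exposure at 37 C, 5% CO2. Cells were HepG2, plated overnight at 37 C in MEM plus 10% FBS.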

[16] = molecular target: Glucocorticoid receptor (Homo sapiens) (UniProt P04150); assay: qHTS assay to identify small molecule agonists of the glucocorticoid receptor (GR) signaling pathway (AID 720691; active means well fitted activation curve with a large enough effect in the signal ratio in the repeat runs, not every such curve was filed as active; the % refers to the signal ratio)
Procedure, shortened: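 Measures GR pathway activation through a GRE-beta-lactamase reporter stably integrated in HeLa cells, with 18 h compound treatment at 37 C and fluorescence detection using a FRET substrate.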

[17] = molecular target: Glucocorticoid receptor (Homo sapiens) (UniProt P04150); assay: qHTS assay to identify small molecule antagonists of the glucocorticoid receptor (GR) signaling pathway (AID 720692; active means well fitted inhibition curve with a large enough effect in the signal ratio in the repeat runs, not every such curve was filed as active; the % refers to the signal ratio)
Procedure, shortened: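 Tox21 10K library screened in concentration-response for blockade of dexamethasone (5 nM final)-induced GRE-bla reporter activity in HeLa cells; 18 h treatment, fluorescence read.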

[18] = qHTS assay to test for compound auto fluorescence at 460 nm (blue) in HEK293 cells (AID 720678)
Procedure, shortened: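 HEK293, 2,000 cells/well, 10% dialyzed FBS; attach 4-5 hr 37C; pin compound or DMSO; o/n 37C/5% CO2; fluorescence 405/460 nm; triamterene-equivalent units.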

[19] = qHTS assay for small molecules that induce genotoxicity in human embryonic kidney cells expressing luciferase-tagged ATAD5 (AID 651632); further: nearly all actives have a fitted effect of over 15% in size
Procedure, shortened: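 Concentration-response screen for ATAD5 upregulation in HEK293T luciferase reporter cells; 16 hr treatment at 37C, then luminescence after 30 min with Amplite at room temperature.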

Measured: Potency

Chain of Glucocorticoid receptor (Homo sapiens) (P04150 whole entry, looked up): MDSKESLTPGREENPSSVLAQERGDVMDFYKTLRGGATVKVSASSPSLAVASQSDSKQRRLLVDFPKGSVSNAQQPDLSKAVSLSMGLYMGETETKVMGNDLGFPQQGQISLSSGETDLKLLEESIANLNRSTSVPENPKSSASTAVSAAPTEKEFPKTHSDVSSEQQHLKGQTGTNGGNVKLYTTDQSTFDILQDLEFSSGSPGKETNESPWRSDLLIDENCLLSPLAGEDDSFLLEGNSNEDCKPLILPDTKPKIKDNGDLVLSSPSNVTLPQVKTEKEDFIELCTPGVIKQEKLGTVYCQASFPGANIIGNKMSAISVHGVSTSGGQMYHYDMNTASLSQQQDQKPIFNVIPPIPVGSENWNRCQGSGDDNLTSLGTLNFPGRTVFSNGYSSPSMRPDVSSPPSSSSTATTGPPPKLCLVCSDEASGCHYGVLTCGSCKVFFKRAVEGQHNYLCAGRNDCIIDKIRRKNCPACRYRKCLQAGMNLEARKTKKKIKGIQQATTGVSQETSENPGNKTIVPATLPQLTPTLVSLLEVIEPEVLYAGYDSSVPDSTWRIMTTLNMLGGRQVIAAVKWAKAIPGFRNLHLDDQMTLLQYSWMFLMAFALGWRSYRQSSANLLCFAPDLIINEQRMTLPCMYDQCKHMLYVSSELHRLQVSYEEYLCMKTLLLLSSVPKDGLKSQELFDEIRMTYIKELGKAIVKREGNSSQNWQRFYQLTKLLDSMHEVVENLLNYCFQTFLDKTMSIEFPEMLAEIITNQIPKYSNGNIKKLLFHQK

C[C@H](CCC(=O)O)[C@H]1CC[C@H]2[C@@H]3[C@H](O)C[C@@H]4C[C@H](O)CC[C@]4(C)[C@H]3C[C@H](O)[C@]12C
inactive: [1] | [2] | [3] | [4] | [5] | [6] | [7] | [8] | [9] | [10] | [11] | [12] | [13] | [14] | [15] | [16] | [17]

CC(C)CCCCCCOC(=O)C1CCCCC1C(=O)OCCCCCCC(C)C (stereo not given)
inactive: [1] | [3] | [5] | [6] | [18] | [7] | [8] | [9] | [10] | [11] | [12] | [14] | [15] | [16] | [17]

Nc1ccc(/C=C/c2ccc(N)cc2S(=O)(=O)O)c(S(=O)(=O)O)c1
inactive: [1] | [3] | [4] | [5] | [6] | [18] | [7] | [8] | [9] | [10] | [11] | [12] | [13] | [14] | [15] | [16]

FC(F)(F)/C(=N\OCC1OCCO1)c1ccc(Cl)cc1
inactive: [1] | [3] | [5] | [6] | [8] | [9] | [10] | [11] | [12] | [13] | [14] | [15] | [16] | [17]

CCCCOC(=O)[C@@H](C)Oc1ccc(Oc2ccc(C(F)(F)F)cn2)cc1
inactive: [1] | [2] | [4] | [5] | [6] | [18] | [7] | [8] | [9] | [10] | [11] | [12] | [13] | [15] | [16]

CC(C)CCO
inactive: [1] | [2] | [3] | [5] | [6] | [18] | [7] | [8] | [9] | [10] | [11] | [12] | [13] | [14] | [15]

COc1ccc(N=Nc2cc(C)c(N=Nc3ccc(S(=O)(=O)O)cc3)cc2OC)cc1
inactive: [19] | [2] | [3] | [5] | [6] | [18] | [7] | [8] | [9] | [10] | [11] | [12] | [13] | [14] | [15] | [16] | [17]

CC(C)COC(=O)COc1ccc(Cl)cc1Cl
inactive: [19] | [1] | [3] | [5] | [7] | [8] | [9] | [10] | [11] | [12] | [13] | [14] | [15] | [16] | [17]

CCCCCCCCCCCCC1CO1 (stereo not given)
inactive: [1] | [3] | [5] | [6] | [18] | [7] | [8] | [9] | [10] | [11] | [12] | [13] | [15] | [16] | [17]

CCCCCCCC[Si](OCC)(OCC)OCC
inactive: [19] | [3] | [5] | [18] | [7] | [8] | [9] | [10] | [11] | [12] | [13] | [15] | [16] | [17]

O=S1(=O)CCCC1
inactive: [1] | [2] | [5] | [6] | [18] | [7] | [8] | [9] | [10] | [11] | [12] | [13] | [15]

NC(=O)C1(N2CCCCC2)CCN(CCCC(=O)c2ccc(F)cc2)CC1
inactive: [1] | [2] | [3] | [4] | [5] | [6] | [18] | [7] | [8] | [9] | [10] | [11] | [12] | [13] | [15] | [16]

CCCCCCCCCCCCCC(=O)OC
inactive: [19] | [2] | [5] | [18] | [7] | [8] | [9] | [10] | [11] | [12] | [14] | [15] | [16] | [17]

C[N+](C)(C)CC(O)CCl (stereo not given)
inactive: [1] | [2] | [5] | [6] | [18] | [9] | [10] | [11] | [12] | [13] | [14] | [15] | [16] | [17]
